Results as given in PubChem BioAssay (EPA / NIEHS).
Where “and” joins values, the source holds several entries; their conditions need not be identical. Equal entries are not always repeated. Calls of active or inactive are those of the source. Rule for the calls: active = hit-call score of the fitted dose curve at least 0.9, where 1 is the maximum; inconclusive = response in the unintended direction; inactive = score below 0.9.

target: rat CYP2A2, Cyp2a2 (gene 24895) (UniProt P15149); experiment: NVS_ADME_rCYP2A2: NovaScreen (NVS) CYP450-related Enzyme Activity (ADME) Assay for rat CYP2A2 (AID 2283116)
Experimental: NVS_ADME_rCYP2A2 is a biochemical, single-readout assay that uses extracted gene-proteins in a cell-free assay. Measurements were taken 0.2 hour after chemical dosing in a 96-well plate.NVS_ADME_rCYP2A2 is one of one assay component(s) measured or calculated from the NVS_ADME_rCYP2A2 assay. It is designed to make measurements of enzyme activity, a form of enzyme reporter, as detected with fluorescence intensity signals by Fluorescence technology.Data from the assay component NVS_ADME_rCYP2A2 was analyzed into 1 assay endpoint. This assay endpoint, NVS_ADME_rCYP2A2, was analyzed in the positive analysis fitting direction relative to Acetonitrile as the negative control and baseline of activity. Using a type of enzyme reporter, loss-of-signal activity can be used to understand changes in the enzymatic activity as they relate to the gene Cyp2a2. Furthermore, this assay endpoint can be referred to as a primary readout, because this assay has produced multiple assay endpoints where this one serves a enzymatic activity function. To generalize the intended target to other relatable targets, this assay endpoint is annotated to the cyp intended target family, where the subfamily is xenobiotic metabolism.
Binding assays used specific radioligands (tritiated, iodinated) with non-radioactive competitive displacement ligands in agonist or antagonist protocols (as indicated) and various reference compounds and inhibitors to titrate specific binding to receptors and transporters. Most enzyme assays (CYPs, kinases, phosphatases, proteases, HDACs) used recombinant protein and specific substrates (fluorescence mostly, some colorimetric and radioactive) and inhibitors, followed by a biochemical separation of substrate and product. All assays for the biochemical HTS were initially run in duplicate at a single concentration (10 uM for CYP450 assays and 25 uM for all others). Assay-chemical combinations meeting a pre-defined threshold (e.g., 30% inhibition and other criteria defined below) were then run in singleton concentration-response format with maximum concentration of 20 uM for CYPs and 50 uM for all others. Each assay was run with positive and negative controls, and concurrent controls on every plate. The follow-up (secondary) screen tested active chemical-pairs in concentration series, as well as a few additional assays not tested in the primary screen, some selected negative inactives, and several cases re-run in the concentration series for confirmatory purposes.

Chain of rat CYP2A2, Cyp2a2 (gene 24895) (P15149 whole entry, looked up): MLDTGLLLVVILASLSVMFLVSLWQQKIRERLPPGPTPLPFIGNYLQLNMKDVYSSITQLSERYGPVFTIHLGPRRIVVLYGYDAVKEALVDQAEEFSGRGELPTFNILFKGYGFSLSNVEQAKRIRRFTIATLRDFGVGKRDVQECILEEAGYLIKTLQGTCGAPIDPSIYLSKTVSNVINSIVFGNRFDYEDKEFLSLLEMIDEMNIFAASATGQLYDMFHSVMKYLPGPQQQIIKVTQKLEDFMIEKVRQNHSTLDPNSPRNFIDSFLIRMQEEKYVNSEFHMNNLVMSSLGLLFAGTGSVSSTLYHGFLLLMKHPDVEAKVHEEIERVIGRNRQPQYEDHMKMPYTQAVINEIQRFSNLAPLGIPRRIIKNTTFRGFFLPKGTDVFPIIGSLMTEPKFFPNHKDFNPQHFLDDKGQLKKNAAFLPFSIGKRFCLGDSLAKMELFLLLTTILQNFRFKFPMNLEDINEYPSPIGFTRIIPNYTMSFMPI

SMILES	AC50	outcome
CC(C)(C)C(=O)C(Oc1ccc(Cl)cc1)n1cncn1 (stereo unspecified)	32 nM (active) and 40.6 nM (active)	–
CCCCC(O)(Cn1cncn1)c1ccc(Cl)cc1Cl (stereo unspecified)	0.0126 µM (active)	–
CC1(C)CCC(=Cc2ccc(Cl)cc2)C1(O)Cn1cncn1 (stereo unspecified)	0.299 µM (active)	–
CCOc1cc(C(C)(C)C)ccc1C1COC(c2c(F)cccc2F)=N1 (stereo unspecified)	1.15 µM (active)	–
CC(C)C1(C)N=C(c2ncccc2C(=O)O)NC1=O (stereo unspecified)	6.92 µM (active)	–
CCN(CC)C(=O)C(C)Oc1cccc2ccccc12 (stereo unspecified)	5.89 µM (active)	–
Cc1c(COC(=O)[C@@H]2[C@H](/C=C(\Cl)C(F)(F)F)C2(C)C)cccc1-c1ccccc1	–	inactive
CCCN(CC)CC1COC2(CCC(C(C)(C)C)CC2)O1 (stereo unspecified)	–	inactive
COP(=S)(OC)SCn1nnc2ccccc2c1=O	5.47 µM (active)	–
CCNP(=S)(OC)O/C(C)=C/C(=O)OC(C)C (stereo unspecified)	6.86 µM (active)	–
CCCCC(C#N)(Cn1cncn1)c1ccc(Cl)cc1 (stereo unspecified)	0.238 µM (active)	–
